From PubChem BioAssay
HCV inh = inhibitors of hepatitis C virus infection. Huh7.5.1 HCVcc-Cre infection, luciferase reporter, 44 h. Potency, µM (doses to about 41.8 µM), usual class: inhibitors. hit rate 3.4% among 340,000. AID 651820; active = well fitted inhibition curve with a large enough effect; inconclusive = small, poorly fitted or top-dose-only effect, or another doubt; inactive = no such curve, though single readings can be large or run the other way
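Infectious HCV cell culture screen: compound-treated cells (1,000/well, pre-plated 4 h) are infected with HCVcc-Cre at roughly 0.5 moi and grown 44 h. Infection is quantified by luciferase signal after 15 min substrate incubation at room temperature.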
MARV entry inh = blocks Marburg virus binding to or entry into cells | hit rate 1.8% among 300,000 | AID 540276 | Potency, µM (series often up to 37.8 µM), usual class: inhibitors | Marburg virus pseudotyped entry inhibition, cell reporter; calls by dose curve; tested in HEK293 cells
Lassa entry inh = Lassa virus entry inhibition. Lassa virus pseudotype entry inhibition, cell reporter. hit rate 1.2% among 300,000. Potency, µM (doses to about 37.9 µM), hits mostly inhibitors; calls by dose curve; tested in HEK293 cells; note: nearly all actives have a fitted effect of over 50% in size
HCMV antiviral = human cytomegalovirus inhibition; HFF cells, HCMV-luciferase reporter, 72 h; active compounds read low; activity change, negative = inhibition, % at 57.5 µM; AID 1259415; hit rate 4.5% among 410,000; in the data active = activity change below about -60%; inconclusive = no clear call, values can overlap the other calls; inactive = above about -39%
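After 16 h attachment at 37C, HFF cells received test compound and HCMV-luciferase (1 PFU/cell); reporter luminescence read 72 h later, data normalized against buffer-only and known inhibitor Salinomycin.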
FMDV inh = foot and mouth disease virus antiviral activity; FMDV antiviral cell-based qHTS; Potency, µM (series often up to 57.9 µM), actives largely listed as inhibitors; hit rate 1.2% among 410,000; AID 1159524; calls by dose curve; tested in HEK293T cells; note: read-out not given here; nearly all actives have a fitted effect of over 45% in size
Each line names hits and unclear results; the compound was inactive in the other large screens; ! = not confirmed by another sample. Shown are actives, neighbours in structure and some others; about 7.9% of the full set was active somewhere.

CC(=NNc1ccc2ccccc2n1)c1ccccc1O	HCV inh inconclusive, MARV entry inh inconclusive, Lassa entry inh 3.16µM, HCMV antiviral -60.8, FMDV inh inconclusive
CCOC(=O)CC(NC(=O)c1ccco1)c1ccc(C)cc1 (stereo not drawn)	none
O=C1CCC[C@H]2[C@@H](Cc3ccccc3)[C@H](N(Cc3ccccc3)Cc3ccccc3)CC[C@]23CCCN13	none (no result: HCV inh, MARV entry inh, Lassa entry inh, FMDV inh)
CC(=O)Nc1ccc(/C=N/NC(=O)c2cc3cc(C)ccc3nc2C)cc1	none
Cc1ccc(N=Nc2ccc(O)cc2)c(Br)c1	MARV entry inh inconclusive, Lassa entry inh 10µM
CCOC(=O)C1CCCN(c2ncnc3c2nnn3C)C1 (stereo not drawn)	Lassa entry inh inconclusive (no result: HCV inh, MARV entry inh)
O=S(=O)(Nc1ccc(Cl)cc1)c1cccc(S(=O)(=O)c2ccc(Cl)c(Cl)c2)c1	none (no result: HCV inh)
COc1cc(/C=N/Nc2snc(SC)c2C#N)cc(OC)c1OC	HCV inh inconclusive, MARV entry inh 1.6µM, Lassa entry inh 1.3µM, HCMV antiviral -86, FMDV inh inconclusive
Cc1c(C(=O)Nc2ccc(F)cc2)nnn1-c1cccc(C(F)(F)F)c1	HCV inh inconclusive, Lassa entry inh inconclusive, HCMV antiviral -87.8
CCOC(=O)C1CCCN(S(=O)(=O)c2ccc3c(c2)CCN3C(=O)CC)C1 (stereo not drawn)	FMDV inh inconclusive (no result: HCV inh)
CCS(=O)c1ccccc1C(=O)OCC(=O)Nc1cccc(S(=O)(=O)N2CCCCC2)c1 (stereo not drawn)	HCV inh 10µM, FMDV inh inconclusive (no result: MARV entry inh, Lassa entry inh)
COCC(=O)Nc1cc(C(=O)N2CCN(c3ccccc3)C(=O)C2)cc2nc(-c3ccccc3)n(C)c12	none (no result: HCV inh, MARV entry inh, Lassa entry inh, HCMV antiviral)
N=c1c2c(n(Cc3ccc(F)cc3)c3c1CCC3)CCCC2	HCMV antiviral -99.6, FMDV inh inconclusive (no result: MARV entry inh, Lassa entry inh)
CC(C)c1ccc(NC(=O)c2cc(S(=O)(=O)NCc3ccccc3Cl)ccc2F)cc1	Lassa entry inh inconclusive, HCMV antiviral -82 (no result: HCV inh, MARV entry inh)
Cc1cc(OCC(=O)Nc2cccc(S(=O)(=O)N3CCCCC3)c2)ccc1Cl	HCV inh inconclusive (no result: MARV entry inh, Lassa entry inh)
CCOC(=O)c1ccc(NC(=O)Cn2cc(C(=O)C3CC3)c3ccccc32)cc1	Lassa entry inh inconclusive (no result: HCV inh)
COC(=O)C1=C(C)NC(C)=C(C(=O)OCCN2CCN(C(c3ccccc3)c3ccccc3)CC2)C1c1cccc([N+](=O)[O-])c1 (stereo not drawn)	HCMV antiviral -64 (no result: HCV inh, MARV entry inh, Lassa entry inh, FMDV inh)
Cc1ccc(Cl)cc1Nc1sc(C(=O)c2ccc(F)cc2)c(N)c1S(C)(=O)=O	Lassa entry inh inconclusive, FMDV inh inconclusive (no result: HCV inh)
CCc1nc2nc(C)c(NS(=O)(=O)c3ccc(C(C)(C)C)cc3)c(=O)n2[nH]1	none (no result: HCV inh)
COc1cc(NC(=O)C(NS(=O)(=O)c2ccc3c(c2)CCCC(=O)N3)C(C)C)cc(OC)c1 (stereo not drawn)	none (no result: HCV inh, MARV entry inh)
COc1ccccc1C1c2ccc3ccccc3c2Oc2ncn(CCN(C)C)c(=N)c21 (stereo not drawn)	HCV inh 13µM, MARV entry inh 2.8µM, Lassa entry inh inconclusive, HCMV antiviral -101
CCOc1ccccc1N(CC)C(=O)c1cc2c(=O)n(CC)c3ccccc3c2s1	MARV entry inh inconclusive, HCMV antiviral -70.2, FMDV inh inconclusive (no result: HCV inh)
Cn1c(=O)c2sccc2n2c(CCC(=O)N3CCN(c4ccc(F)cc4)CC3)nnc12	none (no result: HCV inh, HCMV antiviral, FMDV inh)
O=c1oc2ccccc2cc1-c1csc(Cc2nc(-c3ccc(Br)cc3)cs2)n1	HCV inh inconclusive, HCMV antiviral -99
CNc1ccccc1C(C)(C)c1cc(C)[nH]n1	HCMV antiviral -65.0 (no result: MARV entry inh, Lassa entry inh)
CCn1c(=O)c(-c2ccccc2)c(O)c2ccccc21	none
COc1cccc(C(=O)NCCSc2c(C)[nH]c3ccccc23)c1OC	HCV inh 12.6µM, FMDV inh inconclusive (no result: MARV entry inh, Lassa entry inh)
CCCCn1c(/C=N/Nc2nc3ccccc3[nH]2)nc2ccccc21	HCV inh inconclusive, MARV entry inh inconclusive, Lassa entry inh inconclusive
Cn1c(SCC(=O)N/N=C/c2ccc([N+](=O)[O-])s2)nnc1-c1ccc(Cl)cc1	HCV inh inconclusive, MARV entry inh 11.6µM, Lassa entry inh inconclusive, FMDV inh inconclusive
CCCNc1nc(N2CCCC2)nc(N2CCCC2)n1	HCV inh 11µM, MARV entry inh inconclusive, Lassa entry inh inconclusive, FMDV inh inconclusive
CCOC(=O)c1ccc(-n2[nH]c(-c3ccccc3)cc2=O)cc1	HCV inh 14µM, Lassa entry inh inconclusive, FMDV inh inconclusive
C/C=C/c1ccc(OCC(O)CNCCc2ccc(OC)cc2)c(OC)c1 (stereo not drawn)	HCV inh inconclusive, HCMV antiviral inconclusive (no result: MARV entry inh, Lassa entry inh)
